Measured values taken from PubChem BioAssay (Tox21).
Where “and” joins values, the source holds several entries; their conditions need not be identical. Identical values can stand only once. Inconclusive results are not listed. Some compounds were tested as several samples or in several runs, with calls that do not always agree. Calls of active or inactive are those of the source. Unless noted, calls come from the whole dose curve.

Key:
[1] = qHTS assay to identify small molecule antagonists of the retinoid-related orphan receptor gamma (ROR-gamma) signaling pathway - cell viability counter screen (AID 1159520; active = well fitted curve in the direction sought with a large enough effect in the repeat runs; an effect the other way counts as inactive or inconclusive; note: nearly all actives have a fitted effect of over 50% in size; note: potency is the fitted concentration of half-maximal effect)
Procedure, shortened: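 Tet-on ROR gamma CHO cells (1,000/well) were plated 4 hr, given compounds in DMSO for 2 hr at 37 C, then induced with 1 uM final doxycycline for 16 hr. Viability was read as ATP by CellTiter-Glo luminescence after 30 min.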

[2] = target: Nuclear receptor ROR-gamma (Homo sapiens) (UniProt P51449); assay: qHTS assay to identify small molecule antagonists of the retinoid-related orphan receptor gamma (ROR-gamma) signaling pathway (AID 1159521; active = well fitted curve in the direction sought with a large enough effect in the repeat runs; an effect the other way counts as inactive or inconclusive; note: nearly all actives have a fitted effect of over 50% in size; note: potency is the fitted concentration of half-maximal effect)
Procedure, shortened: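 Screening format: cell-based luciferase reporter in CHO cells with doxycycline-inducible RORγ. Compound pre-exposure lasts 2 h, doxycycline is 1 uM final, induction runs 16 h at 37 C, and ONE-Glo luminescence is read.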

[3] = qHTS assay to identify small molecule agonists of the AP-1 signaling pathway - cell viability counter screen (AID 1159525); note: nearly all actives have a fitted effect of over 55% in size; note: potency is the fitted concentration of half-maximal effect
Procedure, shortened: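 ME-180 AP-1-bla, 2500 cells/well, Opti-MEM + 0.5% dialyzed FBS; overnight 37 °C; cpd 15-pt titration, 5 h 37 °C; CellTiter-Glo 30 min RT; luminescence read; normalised to TOAB and DMSO controls.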

[4] = qHTS assay to identify small molecule agonists of the AP-1 signaling pathway (AID 1159526); note: % is set by controls: 0 for no effect and ±100 for the full control effect
[5] = target: Retinoic acid receptor RXR-alpha (Homo sapiens) (UniProt P19793); assay: qHTS assay to identify small molecule agonists of the RXR signaling pathway (AID 1159527); note: % is set by controls: 0 for no effect and ±100 for the full control effect; nearly all actives have a fitted effect of over 35% in size
Chain of Retinoic acid receptor RXR-alpha (Homo sapiens) (P19793 whole entry, looked up): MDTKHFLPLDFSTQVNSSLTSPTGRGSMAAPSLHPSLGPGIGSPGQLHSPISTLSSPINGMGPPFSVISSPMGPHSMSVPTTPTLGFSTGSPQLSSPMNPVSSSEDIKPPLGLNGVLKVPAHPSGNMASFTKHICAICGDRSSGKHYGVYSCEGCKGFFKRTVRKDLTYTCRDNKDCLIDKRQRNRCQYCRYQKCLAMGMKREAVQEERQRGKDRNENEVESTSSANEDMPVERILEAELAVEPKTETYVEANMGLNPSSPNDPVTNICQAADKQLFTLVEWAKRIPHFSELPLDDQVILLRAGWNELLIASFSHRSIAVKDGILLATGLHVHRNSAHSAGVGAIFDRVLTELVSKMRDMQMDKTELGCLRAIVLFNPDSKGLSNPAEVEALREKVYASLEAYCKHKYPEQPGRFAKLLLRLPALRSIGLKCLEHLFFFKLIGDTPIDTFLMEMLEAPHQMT
Procedure, shortened: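 Fluorescence ratio readout (460 vs 530 nm) from GeneBLAzer RXR-alpha HEK 293T cells after 16 hr compound treatment; cells seeded 5 hr beforehand in low-serum, charcoal-stripped medium.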

[6] = qHTS assay to identify small molecule agonists of the peroxisome proliferator-activated receptor delta (PPARd) signaling pathway - cell viability counter screen (AID 743211; active = well fitted curve in the direction sought with a large enough effect in the repeat runs; an effect the other way counts as inactive or inconclusive; note: nearly all actives have a fitted effect of over 55% in size; note: potency is the fitted concentration of half-maximal effect)
Procedure, shortened: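 Following 5 h plating at 37 C and 5% CO2, PPARd UAS-bla HEK293H cells took up test compounds for 17 h. Viability was quantified by luminescence 30 min after CellTiter-Glo addition at room temperature.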

[7] = qHTS assay to identify small molecule antagonists of the peroxisome proliferator-activated receptor delta (PPARd) signaling pathway - cell viability counter screen (AID 743213; active = well fitted curve in the direction sought with a large enough effect in the repeat runs; an effect the other way counts as inactive or inconclusive; note: nearly all actives have a fitted effect of over 50% in size; note: potency is the fitted concentration of half-maximal effect)
Procedure, shortened: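 HEK293H PPARd UAS-bla cells, 5 h pre-incubation, compound + L165041 300 nM final, 17 h 37 C; B/G FRET substrate 2 h RT; then CellTiter-Glo 30 min RT, luminescence.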

[8] = qHTS assay to identify small molecule agonists of the farnesoid-X-receptor (FXR) signaling pathway - cell viability counter screen (AID 743218; active = well fitted curve in the direction sought with a large enough effect in the repeat runs; an effect the other way counts as inactive or inconclusive; note: nearly all actives have a fitted effect of over 45% in size; note: potency is the fitted concentration of half-maximal effect)
Procedure, shortened: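 Cytotoxicity counter-screen run in parallel, same wells: FXR-UAS-bla HEK 293T cells dosed 16 h at 37 C, viability read by CellTiter-Glo luminescence after 30 min at room temperature.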

[9] = qHTS assay to identify small molecule antagonists of the farnesoid-X-receptor (FXR) signaling pathway - cell viability counter screen (AID 743221; active = well fitted cell-killing curve with a large enough effect in the repeat runs, not every such curve was filed as active; note: nearly all actives have a fitted effect of over 50% in size; note: potency is the fitted concentration of half-maximal effect)
Procedure, shortened: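 Compound effects on cell number were measured as CellTiter-Glo luminescence in HEK 293T cells expressing FXR-UAS-bla, after 16 h at 37 C with 50 uM CDCA (final).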

[10] = qHTS assay to identify small molecule agonists of the vitamin D receptor (VDR) signaling pathway - cell viability counter screen (AID 743224; active = well fitted curve in the direction sought with a large enough effect in the repeat runs; an effect the other way counts as inactive or inconclusive; note: nearly all actives have a fitted effect of over 50% in size; note: potency is the fitted concentration of half-maximal effect)
Procedure, shortened: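 Viability is measured in the same wells as the VDR-bla reporter assay: after 16 h compound treatment and 2 h substrate loading, CellTiter-Glo is added and luminescence read 30 min later.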

[11] = qHTS assay to identify small molecule agonists of the endoplasmic reticulum stress response signaling pathway - cell viability counter screen (AID 1159517); note: nearly all actives have a fitted effect of over 50% in size; note: potency is the fitted concentration of half-maximal effect
Procedure, shortened: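 Luminescence readout: CellTiter-Glo, 30 min RT, same wells as the ESRE-bla reporter read. HeLa ESRE-bla, 1,500 cells/well, o/n 37 C; cpd 5 hr 37 C/5% CO2.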

[12] = target: Peroxisome proliferator-activated receptor delta (Homo sapiens) (UniProt Q03181); assay: qHTS assay to identify small molecule agonists of the peroxisome proliferator-activated receptor delta (PPARd) signaling pathway (AID 743212); note: % is set by controls: 0 for no effect and ±100 for the full control effect
Chain of Peroxisome proliferator-activated receptor delta (Homo sapiens) (Q03181 whole entry, looked up): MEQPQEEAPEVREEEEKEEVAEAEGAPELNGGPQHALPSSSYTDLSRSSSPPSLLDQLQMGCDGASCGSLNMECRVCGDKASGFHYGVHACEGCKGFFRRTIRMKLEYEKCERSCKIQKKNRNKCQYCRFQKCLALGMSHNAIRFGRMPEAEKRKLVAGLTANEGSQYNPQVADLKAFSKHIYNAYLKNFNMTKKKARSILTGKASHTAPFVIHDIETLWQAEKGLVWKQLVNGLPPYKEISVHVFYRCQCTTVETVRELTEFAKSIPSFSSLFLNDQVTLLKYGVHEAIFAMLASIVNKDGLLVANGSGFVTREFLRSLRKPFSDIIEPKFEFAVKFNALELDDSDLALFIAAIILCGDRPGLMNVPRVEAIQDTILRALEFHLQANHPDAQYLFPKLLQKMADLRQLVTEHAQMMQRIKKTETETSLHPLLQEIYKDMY
Procedure, shortened: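 GeneBLAzer PPARd UAS-bla HEK293H cells (beta-lactamase reporter under UAS control), plated and rested 5 h at 37 C, then exposed to compounds in DMSO at 37 C; LiveBLAzer B/G FRET substrate added, 2 h room temperature, fluorescence read.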

[13] = target: Peroxisome proliferator-activated receptor delta (Homo sapiens) (UniProt Q03181); assay: qHTS assay to identify small molecule antagonists of the peroxisome proliferator-activated receptor delta (PPARd) signaling pathway (AID 743215; active = well fitted inhibition curve with a large enough effect in the signal ratio in the repeat runs, not every such curve was filed as active; the % refers to the signal ratio;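 note: cells stimulated with agonist L165041 at 300 nM final during compound exposure; series mostly up to about 62 µM; % is set by controls: 0 for no effect and ±100 for the full control effect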)
Procedure, shortened: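 Inhibition of L165041-driven (300 nM final) PPARd signaling is scored in HEK293H UAS-bla cells. Exposure lasts 17 h at 37 C; beta-lactamase activity is then read by FRET substrate fluorescence after 2 h at room temperature.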

[14] = qHTS assay to identify small molecule antagonists of the vitamin D receptor (VDR) signaling pathway - cell viability counter screen (AID 743225; active = well fitted curve in the direction sought with a large enough effect in the repeat runs; an effect the other way counts as inactive or inconclusive; note: nearly all actives have a fitted effect of over 50% in size; note: potency is the fitted concentration of half-maximal effect)
Procedure, shortened: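 In this counter screen, VDR-bla HEK 293T cells receive test compound plus 3 nM final calcitriol for 16 h at 37C. Room-temperature steps of 2 h with the beta-lactamase substrate, then 30 min with CellTiter-Glo, precede the luminescence read.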

[15] = target: Bile acid receptor (Homo sapiens) (UniProt Q96RI1); assay: qHTS assay to identify small molecule agonists of the farnesoid-X-receptor (FXR) signaling pathway (AID 743220; active = well fitted activation curve with a large enough effect in the signal ratio in the repeat runs, not every such curve was filed as active; the % refers to the signal ratio; note: % is set by controls: 0 for no effect and ±100 for the full control effect)
Chain of Bile acid receptor (Homo sapiens) (Q96RI1 whole entry, looked up): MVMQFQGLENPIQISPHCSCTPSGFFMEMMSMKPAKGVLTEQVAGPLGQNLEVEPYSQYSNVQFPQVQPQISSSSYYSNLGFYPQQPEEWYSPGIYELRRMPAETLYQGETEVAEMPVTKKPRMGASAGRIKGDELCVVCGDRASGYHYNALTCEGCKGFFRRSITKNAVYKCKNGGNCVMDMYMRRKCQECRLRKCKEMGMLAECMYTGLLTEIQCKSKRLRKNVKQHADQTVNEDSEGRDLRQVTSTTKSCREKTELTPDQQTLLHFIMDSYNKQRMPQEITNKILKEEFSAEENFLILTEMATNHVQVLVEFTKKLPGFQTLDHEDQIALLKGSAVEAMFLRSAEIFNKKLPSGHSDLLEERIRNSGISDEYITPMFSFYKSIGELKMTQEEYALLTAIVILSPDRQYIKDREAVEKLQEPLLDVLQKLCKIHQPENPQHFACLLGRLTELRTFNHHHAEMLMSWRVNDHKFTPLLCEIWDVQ
Procedure, shortened: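 Beta-lactamase reporter under UAS control in GeneBLAzer FXR HEK 293T cells (5000/well) measured with LiveBLAzer FRET substrate after 2 h at room temperature. Compound exposure lasted 16 h at 37C.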

[16] = target: Vitamin D3 receptor (Homo sapiens) (UniProt P11473); assay: qHTS assay to identify small molecule agonists of the vitamin D receptor (VDR) signaling pathway (AID 743222); note: % is set by controls: 0 for no effect and ±100 for the full control effect
Chain of Vitamin D3 receptor (Homo sapiens) (P11473 whole entry, looked up): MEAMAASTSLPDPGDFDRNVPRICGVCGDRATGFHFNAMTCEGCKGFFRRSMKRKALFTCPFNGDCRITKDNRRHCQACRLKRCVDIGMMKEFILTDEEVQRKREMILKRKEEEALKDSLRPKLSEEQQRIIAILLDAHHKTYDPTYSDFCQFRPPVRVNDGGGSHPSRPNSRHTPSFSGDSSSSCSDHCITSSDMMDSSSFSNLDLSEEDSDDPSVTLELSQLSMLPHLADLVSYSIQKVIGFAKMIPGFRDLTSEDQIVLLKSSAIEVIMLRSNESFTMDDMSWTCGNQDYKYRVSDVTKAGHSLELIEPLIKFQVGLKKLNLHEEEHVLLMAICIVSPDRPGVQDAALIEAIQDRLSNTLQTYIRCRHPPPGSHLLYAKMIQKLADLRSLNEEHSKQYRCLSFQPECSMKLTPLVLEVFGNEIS
Procedure, shortened: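 Quantitative HTS agonist-mode screen: compounds in DMSO were pin-transferred onto VDR-bla cells and incubated 16 h at 37C, 5% CO2. Reporter activity was detected with LiveBLAzer B/G FRET substrate after 2 h at room temperature.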

[17] = target: Vitamin D3 receptor (Homo sapiens) (UniProt P11473); assay: qHTS assay to identify small molecule antagonists of the vitamin D receptor (VDR) signaling pathway (AID 743223; active = well fitted inhibition curve with a large enough effect in the signal ratio in the repeat runs, not every such curve was filed as active; the % refers to the signal ratio; note: % is set by controls: 0 for no effect and ±100 for the full control effect)
Procedure, shortened: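 Beta-lactamase activity in VDR-bla cells is measured by FRET substrate fluorescence (2 h, room temperature) after cells spend 16 h at 37C with test compound and 3 nM final 1alpha,25-dihydroxyvitamin D3.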

O=[N+]([O-])c1cc(Cl)ccc1Cl
inactive: Potency [1] | Potency [2] | Potency [3] | Potency [4] | outcome [5]

ClC1=C(Cl)[C@]2(Cl)[C@@H]3[C@@H](Cl)[C@H](Cl)C[C@@H]3[C@@]1(Cl)C2(Cl)Cl
inactive: Potency [1] | Potency [2] | Potency [3] | Potency [4] | outcome [5]

O=[N+]([O-])O.O=[N+]([O-])O.[Cd]
active: Potency [6] 1.95 µM | Potency [7] 5.49 µM | Potency [8] 12.3 µM | Potency [9] 6.16 µM | Potency [10] 1.74 µM
inactive: Potency [11]

[Cl][Sn]([c]1ccccc1)([c]1ccccc1)[c]1ccccc1
active: Potency [1] 0.411 µM | Potency [2] 0.082 µM | Potency [3] 10.4 µM

COCC(=O)N(c1c(C)cccc1C)[C@H](C)C(=O)OC
inactive: Potency [1] | Potency [2] | Potency [3] | Potency [4] | outcome [5]

CC(=O)OC1(c2ccccc2)CCN(CCc2ccccc2)CC1
inactive: Potency [12] | Potency [13] | Potency [8] | Potency [9] | Potency [10] | Potency [14] | Potency [11] | Potency [3] | outcome [5]

O=C1C=CC(=O)c2ccccc21
active: Potency [1] 3.44 µM | Potency [2] 1.54 µM

CC(Cl)CN(C)C (stereo not drawn)
inactive: Potency [1] | Potency [2] | Potency [3]

CC(C)(C)c1cc([N+](=O)[O-])cc(C(C)(C)C)c1O
active: Potency [10] 12.3 µM | Potency [14] 12.3 µM
inactive: Potency [12] | Potency [7] | Potency [13] | Potency [8] | outcome [15] | Potency [16] | Potency [11] | Potency [3] | outcome [5]

Oc1ccc(C(c2ccc(O)cc2)(C(F)(F)F)C(F)(F)F)cc1
inactive and 54.9 µM (active): Potency [10]
inactive: Potency [12] | Potency [7] | Potency [13] | Potency [8] | Potency [16] | Potency [17] | outcome [5]
active: Potency [11] 49 µM

Brc1c(Br)c(Br)c(Oc2c(Br)c(Br)c(Br)c(Br)c2Br)c(Br)c1Br
inactive: activity, negative = cytotoxicity [1] -0.215% [at 19 µM] | activity change, negative = inhibition [2] 5.56% [at 19 µM] | viability change, negative = cytotoxic [3] 2.51% [at 15.8 µM] | activation [4] 8.87% [at 15.8 µM] | activation [5] 5.85% [at 15.8 µM]

N#Cc1ccccc1Cl
inactive: Potency [1] | Potency [2] | Potency [3] | Potency [4] | outcome [5]

COP(=O)(CCC(=O)NCO)OC
inactive: Potency [1] | Potency [2] | Potency [3] | Potency [4] | outcome [5]

CC(C)(c1ccc(O)c(-c2ccccc2)c1)c1ccc(O)c(-c2ccccc2)c1
active: Potency [1] 43.3 µM | Potency [2] 21.7 µM | Potency [3] 17.4 µM

CC(C)CBr
inactive: Potency [1] | Potency [2] | Potency [3] | Potency [4] | outcome [5]

COC(=O)N(C(=O)N1COC2(C(=O)OC)Cc3cc(Cl)ccc3C2=N1)c1ccc(OC(F)(F)F)cc1 (stereo not drawn)
inactive: Potency [1] | Potency [3]
active: Potency [2] 23.7 µM

CCC(C)c1cc(C(C)(C)C)cc(-n2nc3ccccc3n2)c1O (stereo not drawn)
inactive: Potency [1] | Potency [2] | Potency [3] | Potency [4]

Cc1cc(Cl)ccc1O[C@H](C)C(=O)O
inactive: Potency [1] | Potency [2] | Potency [3] | Potency [4] | outcome [5]

N#CCc1ccc(Cl)cc1
inactive: Potency [1] | Potency [2] | Potency [3] | Potency [4] | outcome [5]

C=COCCCl
inactive: Potency [1] | Potency [2] | Potency [3] | Potency [4] | outcome [5]

C=CCOC(N)=O
inactive: Potency [1] | Potency [2] | Potency [3] | Potency [4] | outcome [5]

N#CCCO
inactive: Potency [1] | Potency [2] | Potency [3] | Potency [4] | outcome [5]

Cc1cc(C(C)(C)c2cc(C)c(O)c(C)c2)cc(C)c1O
active: Potency [6] 47.4 µM | Potency [8] 47.4 µM | Potency [11] 59.6 µM
inactive: Potency [12] | outcome [15]

O=C(Cl)c1ccc(Cl)cc1
inactive: Potency [1] | Potency [2] | Potency [3] | Potency [4] | outcome [5]

Cn1cc(C2=C(c3cn(C4CCN(Cc5ccccn5)CC4)c4ccccc34)C(=O)NC2=O)c2ccccc21
inactive: Potency [6] | Potency [7] | Potency [13] | outcome [15] | Potency [9] | Potency [17] | Potency [10] | Potency [14] | Potency [11]
active: Potency [8] 16.8 µM

N#Cc1ccc(O)cc1
inactive: Potency [1] | Potency [2] | Potency [3] | Potency [4] | outcome [5]
